Read-out in test [1]: Matrix Metallopeptidase 1 (MMP1), MMP1 (gene 4312)
The test can be described thus: BSK_BF4T_MMP1: BioMAP Diversity Plus: BF4T Assay for Matrix Metallopeptidase 1 (MMP1) Biomarker Activity (AID 2284270). Conditions: primary human bronchial epithelial cells with fibroblasts. An outline of the steps:
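MMP-1 quantified by ELISA in primary human bronchial epithelial/dermal fibroblast co-cultures, 24 hours post-dosing, with DMSO as baseline; parallel sulforhodamine B staining (560 nm) tracks overt cytotoxicity.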

Read-out in test [2]: Tissue plasminogen activator (tPA), PLAT (gene 5327)
The test can be described thus: BSK_BF4T_tPA: BioMAP Diversity Plus: BF4T Assay for Tissue plasminogen activator (tPA) Biomarker Activity (AID 2284272). The following applies: primary human bronchial epithelial cells with fibroblasts. A digest of the protocol:
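tPA level quantified by ELISA at 24 h post-treatment in bronchial epithelial/dermal fibroblast co-cultures, gain of signal scored against DMSO baseline. Parallel cultures stained with 0.1% SRB (560 nm) to flag overt cytotoxicity.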

Read-out in test [3]: Plasminogen Activator Inhibitor-1 (PAI1), SERPINE1 (gene 5054)
The test can be described thus: BSK_BF4T_PAI1: BioMAP Diversity Plus: BF4T Assay for Plasminogen Activator Inhibitor-1 (PAI1) Biomarker Activity (AID 2284273). Conditions: primary human bronchial epithelial cells with fibroblasts. A digest of the protocol: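 PAI-1 levels quantified by ELISA 24 h post-dosing in bronchial epithelial cell plus dermal fibroblast cultures. Signal gain referenced to DMSO baseline. Sulforhodamine B total-protein staining of parallel wells checked cytotoxicity.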

Read-out in test [4]: urokinase Plasminogen Activator (uPA), PLAU (gene 5328)
The test can be described thus: BSK_BF4T_uPA: BioMAP Diversity Plus: BF4T Assay for urokinase Plasminogen Activator (uPA) Biomarker Activity (AID 2284275). The following applies: primary human bronchial epithelial cells with fibroblasts. A digest of the protocol:
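uPA levels measured by ELISA at 24 hours in BF4T cultures (bronchial epithelial cells plus dermal fibroblasts) and compared with DMSO; cytotoxicity tracked in parallel cultures by sulforhodamine B staining.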

Read-out in test [5]: Matrix Metallopeptidase 9 (MMP9), MMP9 (gene 4318)
Put plainly: BSK_BF4T_MMP9: BioMAP Diversity Plus: BF4T Assay for Matrix Metallopeptidase 9 (MMP9) Biomarker Activity (AID 2284276). Conditions: primary human bronchial epithelial cells with fibroblasts. An outline of the steps:
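MMP-9 levels were measured by ELISA after 24 h exposure of bronchial epithelial cell/dermal fibroblast co-cultures, with DMSO as baseline. Parallel cultures were stained with 0.1% SRB after TCA fixation, read at 560 nm, to flag overt cytotoxicity.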

Read-out in test [6]: Interferon-inducible T-cell alpha chemoattractant (ITAC), CXCL11 (gene 6373)
The test can be described thus: BSK_BE3C_ITAC: BioMAP Diversity Plus: BE3C Assay for Interferon-inducible T-cell alpha chemoattractant (ITAC) Biomarker Activity (AID 2284279). The following applies: primary human bronchial epithelial cells. An outline of the steps:
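ELISA read-out of I-TAC after 24 h chemical dosing of human lung primary bronchial epithelial cells; gain-of-signal fit vs DMSO baseline. Parallel SRB total-protein staining (0.1% SRB, 10% TCA fixation, 560 nm) assessed cytotoxicity.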

Read-out in test [7]: Epidermal growth factor receptor (EGFR), EGFR (gene 1956)
Put plainly: BSK_BE3C_EGFR: BioMAP Diversity Plus: BE3C Assay for Epidermal growth factor receptor (EGFR) Biomarker Activity (AID 2284281). The following applies: primary human bronchial epithelial cells. An outline of the steps: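 Human primary bronchial epithelial cells were exposed to compound for 24 h, and cell-surface EGFR was then quantified by ELISA. Activity was fitted in the positive direction against the DMSO vehicle baseline.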

Read-out in a further test: KRT18 (gene 3875)
Put plainly: BSK_BE3C_Keratin818: BioMAP Diversity Plus: BE3C Assay for Keratin 818 Biomarker Activity (AID 2284282). Conditions: primary human bronchial epithelial cells. An outline of the steps:
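ELISA read-out of Keratin 8/18 in BE3C human bronchial epithelial cultures, 24 h post-dosing; positive-direction fit vs DMSO baseline.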

Read-out in test [8]: Matrix Metallopeptidase 9 (MMP9), MMP9 (gene 4318)
Put plainly: BSK_BE3C_MMP9: BioMAP Diversity Plus: BE3C Assay for Matrix Metallopeptidase 9 (MMP9) Biomarker Activity (AID 2284283). The following applies: primary human bronchial epithelial cells. A digest of the protocol:
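Human primary bronchial epithelial cells exposed 24 h to compound. MMP9 quantified by ELISA. SRB total-protein staining of parallel cultures assesses cytotoxicity. Positive-direction fit relative to DMSO.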

Read-out in test [9]: Plasminogen activator inhibitor-1 (PAI1), SERPINE1 (gene 5054)
The test can be described thus: BSK_CASM3C_PAI1: BioMAP Diversity Plus: CASM3C Assay for Plasminogen activator inhibitor-1 (PAI1) Biomarker Activity (AID 2284284). Conditions: primary human coronary artery smooth muscle cells.

Read-out in test [10]: Monocyte Chemoattractant Protein-1 (MCP1), CCL2 (gene 6347)
Put plainly: BSK_hDFCGF_MCP1: BioMAP Diversity Plus: hDFCGF Assay for Monocyte Chemoattractant Protein-1 (MCP1) Biomarker Activity (AID 2284285). Conditions: primary human foreskin fibroblasts. An outline of the steps: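 MCP-1 ELISA readout was taken 24 hours after dosing primary human dermal fibroblasts in the hDFCGF system, with DMSO as baseline. Parallel sulforhodamine B staining of total protein tracked overt cytotoxicity.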

Read-out in test [11]: Vascular cell adhesion molecule 1 (VCAM1), VCAM1 (gene 7412)
The test can be described thus: BSK_IMphg_VCAM1: BioMAP Diversity Plus: IMphg Assay for Vascular cell adhesion molecule 1 (VCAM1) Biomarker Activity (AID 2284286). Conditions: primary human endothelial cells with macrophages. A digest of the protocol:
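ELISA read-out of VCAM-1 on venular endothelial cell/macrophage co-cultures at 24 h post-treatment, with DMSO as baseline and positive-direction fitting. Parallel sulforhodamine B total-protein staining (560 nm) served as the overt cytotoxicity measure.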

Read-out in test [12]: Intercellular Adhesion Molecule 1 (ICAM1), ICAM1 (gene 3383)
Put plainly: BSK_hDFCGF_ICAM1: BioMAP Diversity Plus: hDFCGF Assay for Intercellular Adhesion Molecule 1 (ICAM1) Biomarker Activity (AID 2284287). Conditions: primary human foreskin fibroblasts. An outline of the steps: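 ICAM-1 ELISA readout 24 h after dosing, DMSO as baseline, in human dermal foreskin fibroblast cultures. Cytotoxicity checked in parallel wells by SRB staining (0.1% SRB, 10% TCA fixation, 560 nm).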

Read-out in a further test: CD40, CD40 (gene 958)
The test can be described thus: BSK_IMphg_CD40: BioMAP Diversity Plus: IMphg Assay for CD40 Biomarker Activity (AID 2284288). The following applies: primary human endothelial cells with macrophages. A digest of the protocol: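 ELISA read-out of cell-surface CD40 at 24 h in human venular endothelial cell/macrophage co-cultures. Activity fitted in the positive direction against DMSO; parallel SRB staining (560 nm) gauges overt cytotoxicity.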

Read-out in test [13]: Interleukin-8 (IL8), CXCL8 (gene 3576)
The test can be described thus: BSK_IMphg_IL8: BioMAP Diversity Plus: IMphg Assay for Interleukin-8 (IL8) Biomarker Activity (AID 2284277). Conditions: primary human endothelial cells with macrophages. An outline of the steps:
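IL-8 levels were measured by ELISA 24 h after dosing in primary human venular endothelial cell–macrophage cultures, referenced to DMSO; parallel SRB staining monitored overt cytotoxicity.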

Read-out in test [14]: TIMP metallopeptidase inhibitor 2 (TIMP2), TIMP2 (gene 7077)
Put plainly: BSK_hDFCGF_TIMP2: BioMAP Diversity Plus: hDFCGF Assay for TIMP metallopeptidase inhibitor 2 (TIMP2) Biomarker Activity (AID 2284289). Conditions: primary human foreskin fibroblasts. An outline of the steps:
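Primary human foreskin fibroblasts in the hDFCGF system, dosed for 24 h; TIMP-2 level measured by ELISA, fitted in the positive direction against DMSO; cytotoxicity checked in parallel by sulforhodamine B total protein staining.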

Where “and” joins values, the source holds several entries; their conditions need not be identical. Equal values may be shown once. A structure can be active in one record and inactive in another. Calls of active or inactive are those of the source. How the source made its calls: active means hit-call score of the fitted dose curve at least 0.9, where 1 is the maximum; inactive means score below 0.9.

Usually AC50 stands for the concentration at which the activity in the assay is half-maximal.

With `O=S(=O)(O)CCC(F)(F)C(F)(F)C(F)(F)C(F)(F)C(F)(F)C(F)(F)C(F)(F)C(F)(F)F`, the outcome in test [1], in test [2], in [3], in test [4], in [5] and in test [6] was inactive. Besides, the result (in test [7]; in the test with KRT18 (gene 3875); in test [8]; in test [9]; in test [10]; in [11]) was inactive. For the same compound, the outcome in [12] is “inactive”; with CD40, CD40 (gene 958), “inactive”. For the same compound, the AC50 in [12] was 22.4 µM (active); with CD40, CD40 (gene 958), 20.9 µM (active).
For `CNS(=O)(=O)C(F)(F)C(F)(F)C(F)(F)C(F)(F)C(F)(F)C(F)(F)C(F)(F)C(F)(F)F`, the result in test [1], in test [2], in test [3], in test [4], in test [5] and in [6] was inactive. The result (in test [7]; in the test with KRT18 (gene 3875); in test [9]; in [10]; in [11]; in test [12]) was inactive. The outcome in the test with CD40, CD40 (gene 958) was inactive. In addition, the AC50 was 4.25 µM (active) and 373 nM (active) in [8]; 16.3 µM (active) in test [11]; 36.8 µM (active) in test [12].
With `C=C(C)C(=O)OCC(F)(F)C(F)(F)C(F)(F)C(F)F`, the result in [1], in test [2], in test [3], in [4], in test [5] and in test [13] was inactive. Also, the result (in [6]; in test [7]; in the test with KRT18 (gene 3875); in test [8]; in [9]; in test [10]) was inactive. Moreover, the outcome in test [11] is “inactive”; in [12], “inactive”; in the test with CD40, CD40 (gene 958), “inactive”; in test [14], “inactive”.
As to `O=C(Cl)C(F)(F)C(F)(F)C(F)(F)C(F)(F)C(F)(F)C(F)(F)F`, the outcome in test [1], in test [2], in test [3], in test [4], in test [5] and in [6] was inactive. In addition, the result (in [7]; with KRT18 (gene 3875); in test [8]; in test [9]; in [10]; in test [11]) was inactive. Moreover, the outcome in test [12] is “inactive”; in the test with CD40, CD40 (gene 958), “inactive”; in test [14] it was “inactive”.
Take `O=C(O)C(F)(F)C(F)(F)C(F)(F)OC(F)(C(F)(F)F)C(F)(F)F`: the result in [1], in test [2], in test [3], in test [4], in [5] and in test [6] was inactive. Moreover, the outcome (in [7]; with KRT18 (gene 3875); in [8]; in [9]; in [10]; in test [11]) was inactive. Further, the outcome in test [12] was “inactive”; in the test with CD40, CD40 (gene 958), “inactive”; in test [14], “inactive”. Moreover, the AC50 in test [8] is 6.87 µM (active).

The values are drawn from PubChem BioAssay (EPA / NIEHS).
